Sampled rows, rich in hits. Any-hit rate of the full collection: about 3.1%.
CSC inhib – cancer stem cell viability inhibitors, primary screen, luminescence; cancer stem cell-like cells viability; inhibition, % at 7.5 µM; hit rate 1.1% among 300,000; AID 2717, 2010; in the data active means inhibition above about 75%; tested in HMLE shEcad cells
SKKanGAS inh – S. pyogenes SKKanGAS growth inhibitors in kanamycin, primary screen, streptokinase expression inhibitor project, SKKanGAS strain, BacTiter-Glo luminescence; inhibition, % at 7.5 µM; hit rate 1.3% among 300,000; AID 1662, 2009; 6 h;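 active means mean replicate score, as percent of positive control median, at least 50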;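 further: strain carries kanamycin resistance gene driven by streptokinase promoter and grows in 40 µg/ml kanamycin; loss of luminescence reflects streptokinase promoter inhibition or plain growth inhibition; 0% = median of DMSO wells and 100% = positive control at its reference dose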
PP5 inh – PP5 phosphatase inhibitors, primary screen, biochemical, fluorescence; Serine/threonine-protein phosphatase 5 (Homo sapiens), P53041; inhibition, % at 6.7 µM; hit rate 0.18% among 320,000; purified PP5c, OMFP substrate fluorescence;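 active means inhibition above the campaign's mean inhibition across all tested compounds plus 3 SD, cut at about 9.5% in these data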;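 further: 0% = DMSO only and 100% = 100 µM cantharidin control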
Target sequence (P53041 whole entry, looked up): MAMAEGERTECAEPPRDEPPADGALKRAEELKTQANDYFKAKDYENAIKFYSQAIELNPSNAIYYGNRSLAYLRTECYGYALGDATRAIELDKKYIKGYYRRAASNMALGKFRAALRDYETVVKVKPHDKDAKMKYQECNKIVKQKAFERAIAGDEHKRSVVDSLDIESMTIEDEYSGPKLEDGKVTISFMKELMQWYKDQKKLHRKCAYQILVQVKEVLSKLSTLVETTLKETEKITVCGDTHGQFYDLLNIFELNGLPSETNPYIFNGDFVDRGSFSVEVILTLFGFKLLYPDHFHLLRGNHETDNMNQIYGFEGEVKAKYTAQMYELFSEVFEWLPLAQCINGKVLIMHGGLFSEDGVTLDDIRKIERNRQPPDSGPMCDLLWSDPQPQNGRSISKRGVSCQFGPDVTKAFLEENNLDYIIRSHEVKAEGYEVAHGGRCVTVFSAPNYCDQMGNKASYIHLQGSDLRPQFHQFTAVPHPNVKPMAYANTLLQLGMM
PP1 counter – PP1-alpha phosphatase inhibitors, primary screen, counter-screen for PP5 inhibitor project, biochemical, fluorescence, OMFP substrate, single point. hit rate 0.9% among 320,000. Serine/threonine-protein phosphatase PP1-alpha catalytic subunit (Homo sapiens), P62136. purified PP1alpha. AID 2235, 2010. inhibition, % at 6.7 µM;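 active means inhibition above the mean inhibition of all tested compounds plus 3 SD, computed separately for each screening campaign, cut at about 15% in these data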
Beta apoptosis – inhibitors of cytokine-induced beta cell apoptosis, primary screen, luminescence; hit rate 0.8% among 300,000; INS-1E cytokine-induced death, ATP luminescence, 48 h; percent of positive-control rescue, neutral wells zero; protection from apoptosis, % (test concentration not listed);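 active means Every replicate reaches about 75%, or at least half do and their mean reaches it too, limit read from the data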;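 further: 0% = cytokine-treated negative control wells and 100% = positive control rescue; higher means more ATP so stronger rescue from cytokine killing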
PP1 inh confirm – PP1 phosphatase inhibitors, confirmation, biochemical, fluorescence, OMFP substrate, triplicate. inhibition, % at 6.7 µM. purified PP1alpha. shares compounds with PP1 counter. hit rate 52% among 1,900. AID 2358, 2010;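 active means mean PP1 inhibition above a set limit taken from the earlier primary screen, cut at about 15% in these data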
PP5 counter – PP5 phosphatase inhibition by PP1 hits, confirmation, counter-screen for PP1 inhibitor project, biochemical, fluorescence, triplicate. shares compounds with PP1 counter. purified PP5c, OMFP fluorescence. inhibition, % at 6.7 µM. hit rate 4% among 1,900;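 active means mean PP5 inhibition over triplicate wells above about 9.5% taken from the earlier PP1 screen, limit read from the data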
The depositor's hits bear a star; ! = not confirmed by another sample.

Screening O=C(N/N=C/c1cccc(F)c1)c1cc(-c2ccco2)nc2ccccc12 returned CSC inhib 21, SKKanGAS inh 2, PP5 inh -4, PP1 counter 31*, PP1 inh confirm 11 and PP5 counter -2.
Screening COc1ccc(C2NCCc3c2[nH]c2ccccc32)cc1CSc1nc2ccccc2s1 (stereo not given) returned CSC inhib 116*, SKKanGAS inh 11, PP5 inh 4, PP1 counter 19*, Beta apoptosis -3, PP1 inh confirm -11 and PP5 counter 2.
Screening O=C(N/N=C/c1cc([N+](=O)[O-])ccc1O)c1cccc2cc[nH]c12 returned CSC inhib 88*, SKKanGAS inh 89*, PP5 inh 1, PP1 counter 29*, Beta apoptosis 100*, PP1 inh confirm 20* and PP5 counter -4.
For O=C(O)C(Cc1c[nH]c2ccccc12)NS(=O)(=O)c1cccc(Cl)c1Cl (stereo not given) the results were CSC inhib -16, SKKanGAS inh 1, PP5 inh 0, PP1 counter 2 and Beta apoptosis -4.
CCCSc1nnc(NC(=O)CSc2sc3c(O)cc(=O)[nH]c3c2C#N)s1 was read as CSC inhib 2, SKKanGAS inh 26, PP5 inh 1, PP1 counter 14 and Beta apoptosis 6.
For CC1CN(C(=O)c2ccc(NS(=O)(=O)c3ccc(C(C)(C)C)cc3)cc2)CC(C)O1 (stereo not given) the results were SKKanGAS inh -3.
For NC(=O)N/N=C\c1cc(Br)ccc1O the results were SKKanGAS inh -2, PP5 inh 1 and PP1 counter 1.
`CN1CCN(CCCNC(=O)Cn2ncc3c4ccccc4n(C)c3c2=O)CC1` gave CSC inhib 5, SKKanGAS inh 2, PP5 inh 2, PP1 counter 1 and Beta apoptosis -2.
`COc1ccc(-c2cc(C(=O)NCCN3CCOCC3)no2)cc1OC` gave CSC inhib 7, SKKanGAS inh 0, PP5 inh 2, PP1 counter 32*, Beta apoptosis -2, PP1 inh confirm -4 and PP5 counter -1.
`CCN(CC)CCOc1ccc(/C(=C(/Cl)c2ccccc2)c2ccccc2)cc1` gave CSC inhib 101*, SKKanGAS inh 10, PP5 inh 4, PP1 counter 19*!, Beta apoptosis 33, PP1 inh confirm -9 and PP5 counter 1.
For O=C(CSc1nc(O)cc(=O)[nH]1)N1c2ccccc2CCc2ccccc21 the results were CSC inhib -14, SKKanGAS inh 1, PP5 inh 1, PP1 counter 28*, Beta apoptosis 2, PP1 inh confirm -3 and PP5 counter -4.
`CN(C)c1ccc(-c2cc(O)c3ncccc3c2)cc1` gave CSC inhib 115*, PP5 inh 1, PP1 counter 21*, Beta apoptosis 88*, PP1 inh confirm 21* and PP5 counter -4.
Screening O=C(Nc1nc(-c2ccccn2)cs1)C1COc2ccccc2O1 (stereo not given) returned CSC inhib 38, PP5 inh 6, PP1 counter 29*, Beta apoptosis -1, PP1 inh confirm 41* and PP5 counter -1.
